# Laboratory results taken from PubChem BioAssay (NCATS).
# Inconclusive results are not listed. A call without a number means that no potency is given here. Values without a mark were called inactive. Activity calls are given as the source filed them. Calls follow the shape of the dose curve; as a rule, active = well fitted curve in the direction sought with a large enough effect; inconclusive = small, poorly fitted or top-dose-only effect, or another doubt; inactive = no such curve, though single readings can be large; an effect the other way counts as inactive or inconclusive.
# Columns and labels:
# [1] = tested on: Zika virus NS2B-NS3 protease; assay: Primary screen GU AMC qHTS for Zika virus inhibitors (AID 1347154); also: nearly all actives have a fitted effect of over 70% in size
# Summary of the method: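 Unlinked Zika NS2B hydrophilic domain/NS3 protease domain noncovalent complex (25 nM final) in 10 mM Tris-HCl pH 8.0, 0.01% Tween 20, with AMC peptide substrate. Fluorescence (ex 340, em 450 nm) change over 15 min, room temperature; percent inhibition fitted to 4-parameter Hill equation.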
# [2] = Primary qHTS for small molecule stabilizers of the endoplasmic reticulum resident proteome: Secreted ER Calcium Modulated Protein (SERCaMP) assay (AID 1508630)
# Summary of the method: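 GLuc-SERCaMP-expressing SH-SY5Y cells, pretreated 16 h with compound, are challenged with thapsigargin to empty ER calcium stores; after 4 h, coelenterazine is added directly to the medium and luminescence is imaged.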
Compound,Potency [1],Potency [2],"activity change, negative = inhibition [1]","activity change, negative = inhibition [2]"
C[C@H](CCC(=O)NCCS(=O)(=O)O)C1CC[C@H]2C3CC[C@@H]4C[C@H](O)CC[C@]4(C)C3C[C@H](O)[C@]12C (stereo not given in full),inactive,inactive,–,–
CCCN1CCCC(c2cccc(S(C)(=O)=O)c2)C1 (stereo not given),inactive,inactive,–,–
CC(C)c1ccc2c(c1)CC[C@H]1[C@](C)(CN)CCC[C@]21C,inactive,inactive,–,–
O=[N+]([O-])c1cc2nc(O)c(O)nc2cc1[N+](=O)[O-],inactive,inactive,–,–
Nc1ccnc2c1ncn2[C@@H]1O[C@H](CO)[C@@H](O)[C@H]1O,inactive,inactive,–,–
C[C@@H](N)CCCP(=O)(O)O,inactive,inactive,–,–
CS/C(N)=C(C#N)/C(C#N)=C(\N)SC,inactive,inactive,–,–
CCCCCCCC/C=C\CCCCCCCC(=O)OC[C@H](CO)OC(C)=O,–,–,16.8% [at 6.83 µM],-28% [at 3.88 µM]
NCCC(=O)c1ccccc1N,inactive,inactive,–,–
COc1ccc(-n2[nH]c3c4c(ncc3c2=O)CCCCC4)cc1,inactive,inactive,–,–
CC(O)(C(=O)Nc1ccc(S(=O)(=O)c2ccccc2)cc1)C(F)(F)F (stereo not given),inactive,inactive,–,–
CCCCCCCCC#CCC#CCC#CCCCC(=O)O,–,–,19.3% [at 6.83 µM],-14.3% [at 3.88 µM]
CC(C)[C@H](O)CC[C@@H](C)C1CC[C@H]2C3CC=C4C[C@@H](O)CC[C@]4(C)C3CC[C@]12C (stereo not given in full),inactive,inactive,–,–
NCC(O)COc1cccc2ccccc12 (stereo not given),inactive,inactive,–,–
CCCC1OC2CC3C4CCC5=CC(=O)C=CC5(C)C4C(O)CC3(C)C2(C(=O)CO)O1 (stereo not given),inactive,inactive,–,–
CCCCC/C=C\C/C=C\CCCCCCCC(N)=O,–,–,15% [at 6.83 µM],-21% [at 3.88 µM]
CCC(N)(C(=O)O)c1ccc(C(=O)O)cc1 (stereo not given),inactive,inactive,–,–
Nc1ncnc2c1ncn2C1O[C@H](COP(=O)(O)O)[C@@H](O)[C@H]1O (stereo not given in full),inactive,inactive,–,–
CCCCC/C=C\CC1OC1CCCCCCCC(=O)O (stereo not given),–,–,6.59% [at 0.59 µM],-29.7% [at 0.478 µM]
C[N+]1(Cc2ccccc2)CCC(C(=O)OCC2CCCC2)CC1 (stereo not given),inactive,inactive,–,–

Compound,Potency [1],Potency [2],"activity change, negative = inhibition [1]","activity change, negative = inhibition [2]"
CCCCCC(=O)/C=C/C=C\CCCCCCCC(=O)O,–,–,0.325% [at 0.59 µM],-7.64% [at 0.478 µM]
C1CCC(NC(=NC2C3CC4CC(C3)CC2C4)N2CCOCC2)CC1 (stereo not given),inactive,inactive,–,–
O=C(Nc1ccccc1)C12CC1/C(=N\O)c1ccccc1O2 (stereo not given),inactive,inactive,–,–
NC1=NC2C(N=C(Br)N2[C@@H]2O[C@H]3COP(=O)(O)O[C@@H]3[C@@H]2O)C(=O)N1 (stereo not given in full),inactive,inactive,–,–
NCCCC[C@@H](N)C(=O)O,inactive,inactive,–,–
C[C@@]12CCC[C@H]1C1CC[C@H]3C[C@H](O)CC[C@]3(C)C1CC2 (stereo not given in full),inactive,inactive,–,–
COc1cc2ncnc(Nc3ccc(Cl)cc3F)c2cc1OC,inactive,inactive,–,–
Nc1c(S(=O)(=O)O)cc(Nc2cccc3ccccc23)c2c1C(=O)c1ccccc1C2=O,inactive,inactive,–,–
NC(=O)N/N=C/c1ccc(Oc2ccc(F)cc2)cc1,inactive,inactive,–,–
CC12CCC3c4ccc(O)cc4CCC3C1CCC2O (stereo not given),inactive,inactive,–,–
CCCCC/C=C\C/C=C\CCCCCCCC(=O)NCC(=O)O,–,–,18.9% [at 6.83 µM],-10.8% [at 3.88 µM]
CC(=O)OCOC(c1ccc2ccccc2c1)P(=O)(OCOC(C)=O)OCOC(C)=O (stereo not given),inactive,inactive,–,–
CCC(=O)NC1CCc2cccc(OC)c2C1 (stereo not given),inactive,inactive,–,–
CC/C=C\C/C=C\C/C=C\CCCCCCCCCCCC(=O)O,–,–,-2.15% [at 6.83 µM],10.3% [at 3.88 µM]
CNc1ncnc2c1ncn2[C@H]1C[C@H](O)[C@@H](CO)O1,inactive,inactive,–,–
CCCCC/C=C\C/C=C\CCCCCCCCCC(=O)O,–,–,-1.98% [at 6.83 µM],-7.65% [at 3.88 µM]
O=Nc1ccc(O)c2ncccc12,inactive,inactive,–,–
CSCC[C@@H](N)C(=O)O,inactive,inactive,–,–
CCCCC(C)(C)[C@H](O)/C=C/[C@H]1[C@H](O)CC(=O)[C@@H]1C/C=C\CCCC(=O)O,–,–,5.54% [at 6.83 µM],8.87% [at 3.88 µM]
CCCCCCCCCCCCC/C=C/[C@@H](O)[C@H](CO)NCCCCCCCC,–,–,15.2% [at 6.83 µM],-10.1% [at 3.88 µM]

Compound,Potency [1],Potency [2],"activity change, negative = inhibition [1]","activity change, negative = inhibition [2]"
COc1ccc(C2CC(c3c(O)cc(C)oc3=O)=NCCS2)c(OC)c1 (stereo not given),inactive,inactive,–,–
C=NCc1cc2c(OC[C@@H](O)CNC(C)(C)C)cccc2[nH]1,inactive,inactive,–,–
CCCCCCCCCCCCC/C=C/[C@@H](O)[C@H](CO)NC(C)=O,–,–,16.6% [at 6.83 µM],1.43% [at 3.88 µM]
N#C/C(=C\c1cc(Cl)cc(Cl)c1)c1cccnc1,inactive,inactive,–,–
COc1ccccc1C1(O)CCN(CCCn2c3ccccc3c3ccccc32)CC1,inactive,inactive,–,–
COc1ccc(/C=C/C(=O)CC(=O)/C=C/c2cccc(O)c2OC)cc1O,inactive,inactive,–,–
CC[C@@H](C)[C@@H](CO[C@@H](Cc1ccccc1)C(=O)N[C@@H](CCS(C)(=O)=O)C(=O)OC(C)C)NC[C@@H](N)CS,inactive,inactive,–,–
CO[C@H]1C[C@@H]2CC[C@@H](C)[C@@](O)(O2)C(=O)C(=O)N2CCCC[C@H]2C(=O)OC([C@H](C)C[C@@H]2CC[C@@H](O)[C@H](OC)C2)CC(=O)[C@H](C)/C=C(\C)[C@@H](O)[C@@H](OC)C(=O)[C@H](C)C[C@H](C)/C=C/C=C/C=C/1C (stereo not given in full),inactive,inactive,–,–
Cn1cnc2nc(NCCO)nc(NCc3ccccc3)c21,inactive,inactive,–,–
COC(=O)[C@@H](c1ccccc1Cl)N1CCc2sccc2C1,inactive,inactive,–,–
CCCCC/C=C\C/C=C\C/C=C\C/C=C\CCCCCC(=O)O,–,–,-5.55% [at 6.83 µM],14.9% [at 3.88 µM]
C[C@]12CC[C@@H](O)C[C@@H]1CC[C@@H]1[C@@H]2CC[C@]2(C)C=CC[C@@H]12,inactive,inactive,–,–
CN(C)C(=O)n1nnnc1Cc1ccc(-c2ccccc2)cc1,inactive,inactive,–,–
NCCNC(=O)Cc1ccc(NC(=O)Cc2ccc(Nc3ncnc4c3ncn4[C@@H]3O[C@H](CO)[C@@H](O)[C@H]3O)cc2)cc1,inactive,inactive,–,–
O=c1ccn([C@@H]2O[C@H](COP(=O)(O)OP(=O)(O)OP(=O)(O)O)[C@@H](O)[C@H]2O)c(=O)[nH]1,inactive,inactive,–,–
CC(C)C(NS(=O)(=O)c1ccc(-c2ccc(Br)cc2)cc1)C(=O)O (stereo not given),inactive,inactive,–,–
N[C@](CC1c2ccccc2Oc2ccccc21)(C(=O)O)[C@H]1C[C@@H]1C(=O)O,inactive,inactive,–,–
CC1=C(/C=C/C(C)=C\C=C\C(C)=C\C(=O)O)C(C)(C)CCC1,inactive,inactive,–,–
C=C1/C(=C\C=C2\CCCC3(C)C2CCC3C(C)/C=C/C(O)C2CC2)CC(O)CC1O (stereo not given),inactive,inactive,–,–
CC(C)C[C@H](NC(=O)[C@H](CCCCN)NC(=O)[C@H](CCCNC(=N)N)NC(=O)[C@H](C)NC(=O)[C@H](CO)NC(=O)[C@H](CCCCN)NC(=O)[C@H](CCCNC(=N)N)NC(=O)[C@H](C)NC(=O)CNC(=O)[C@@H](NC(=O)[C@H](Cc1ccccc1)NC(=O)CNC(=O)CNC(=O)[C@@H](N)Cc1ccccc1)[C@H](C)O)C(=O)N[C@@H](C)C(=O)N[C@@H](CC(N)=O)C(=O)N[C@@H](CCC(N)=O)C(=O)O,–,–,-13.5% [at 6.83 µM],13.9% [at 3.88 µM]
